In PubChem BioAssay AID624412 (The Scripps Research Institute Molecular Screening Center, 2012) one finds inhibition data, which are given here for 68 compounds.

Out of some 1,400 compounds screened, about 1,300 (93%) were called active. So high a share suggests a set chosen from earlier hits. These entries were drawn from the full list. Values without a mark were called inactive. Rule as the data show it: active = inhibition above about 7%; inactive = the rest.

This experiment relates to methionyl-tRNA synthetase (Trypanosoma brucei brucei). Nature of the experiment: T. brucei MetRS inhibitors, confirmation, biochemical, luminescence (AID 624412). Particulars: T. brucei MetRS enzyme, luminescence (ATP depletion); at 11.9 µM; hits give high values.
For the compound `CC(=N\NC(=O)c1cc(Br)ccc1O)/C(=N/O)C(=O)Nc1ccccc1`, the inhibition was 18.2% (active). In the case of `O=C(NCC(O)c1nc2ccccc2[nH]1)c1ccc(Br)cc1` (stereo not drawn) it was 31.1% (active); in that of `O=C(Nc1ccccc1)Nc1nnc(COc2ccccc2F)s1`, 30.4% (active). For the compound `CCCCN(C)Cc1c(C)[nH]c2ccc(Cl)cc2c1=O`, the inhibition is 67.1% (active).

For `O=C(O)c1ccc(NS(=O)(=O)c2ccc3c(c2)C(=O)c2cc(S(=O)(=O)Nc4ccc(C(=O)O)cc4)ccc2-3)cc1`, the inhibition was 13.4% (active).

Take `O=[N+]([O-])c1ccc(N2CCN(c3ccc(O)cc3)CC2)c(Cl)c1`: the inhibition was 10.9% (active).

Regarding `NS(=O)(=O)c1ccc(CCNC(=O)Nc2ccc(Cl)cc2)cc1`, the inhibition is 37.4% (active). Regarding `CN(C(=O)CSc1nnc(Nc2ccccc2)s1)C1CCS(=O)(=O)C1` (stereo not drawn), the inhibition is 12.5% (active). In the case of `c1ccc(CN=C2Nc3ccccc3CS2)nc1`, the inhibition was 22% (active). Then `CCN1CCCC1CNc1ncnc2c1[nH]c1ccc(F)cc12` (stereo not drawn), with 53.7% (active); and `O=C(NNC(=O)c1ccc(-n2cncn2)c([N+](=O)[O-])c1)c1ccccc1`, with 50.4% (active).

As to `Cc1ccc(O)c(CNc2nc3ccccc3[nH]2)c1`, the inhibition was 85.4% (active). Then `O=C(Cn1c2[n+](c3ccc(C(F)(F)F)cc31)CCCCC2)Nc1c(F)cccc1F`, with 29.8% (active); and `c1ccc2cc3[nH]c(CN4CCCCC4)nc3cc2c1`, with 18.2% (active).

On to `Clc1ccc(-c2cc(C3CCNCC3)[nH]n2)c(Cl)c1`, for which the inhibition is 52.6% (active). Then `O=C(/C(=N\O)n1cncn1)c1ccc(Br)cc1Br`, with 18.3% (active); and `O=C(NCCN1CCOCC1)c1ccccc1N1C(=O)[C@@H]2Cc3c([nH]c4ccccc34)C(c3cccc(Cl)c3)N2C1=O` (stereo partly drawn), with 18.1% (active). In the case of `COC(=O)/C(=C\Nc1ccccc1)NC(=O)c1ccc(Cl)cc1Cl` it was 78% (active). Then `COC(=O)CN1C(=S)N(c2ccccc2)C(=O)C1CC(=O)Nc1ccc(Cl)cc1` (stereo not drawn), with 27.5% (active). `O=C(Cn1c(NCCO)nc2ccccc21)c1ccc(Cl)cc1Cl`: the inhibition is 5.98% (active). Consider `O=S(=O)(NCc1ccc(Cl)cc1Cl)c1cccs1`, for which the inhibition is 33.5% (active). Then `Cc1c(CN2CCC(CO)(CCOc3ccccc3)CC2)[nH]c2ccc(Cl)cc12`, with 19% (active); and `O=C(Nc1ccc(S(=O)(=O)Nc2ncccn2)cc1)c1cncc(Br)c1`, with 2.54%. Then `Cc1ccc(N2C(=O)CC(NCc3ccc4c(c3)OCO4)C2=O)cc1Cl` (stereo not drawn), with 98.5% (active); and `NC1=NC(=O)S/C1=C\c1ccc(O)cc1`, with 40.1% (active). In the case of `O=C1CCCN1CCCNc1ncnc2c1[nH]c1ccccc12` it was 55.3% (active).

Take `Cc1ccc(S(=O)(=O)N(C)C)cc1NC(=O)c1ccc(-n2cncn2)c([N+](=O)[O-])c1`: the inhibition is 69.4% (active). Then `O=C(Cc1ccc(S(=O)(=O)N2CCOCC2)s1)Nc1ccc(Br)c(C(F)(F)F)c1`, with 33.2% (active). In the case of `O=C(OCc1nc2ccccc2[nH]1)C1CCCCC1` it was 27.3% (active). Then `Cc1ccc(NC(=O)C(C)c2cccc(C(=O)c3ccccc3)c2)cc1` (stereo not drawn), with 85.5% (active); and `O=C(CSc1nc2ccccc2[nH]1)N/N=C/C=C\c1ccccc1[N+](=O)[O-]`, with 21.7% (active); and `Cc1ccc(-c2cnc(C(O)c3cc(Cl)cc(Cl)c3)[nH]2)cc1` (stereo not drawn), with 63.9% (active). Consider `Cc1ccc(S(=O)(=O)c2c[nH]c3ccc(C)cc3c2=O)cc1`, for which the inhibition was 45.7% (active).

`OC(c1cc(Cl)cc(Cl)c1)c1ncc(-c2ccccc2C(F)(F)F)[nH]1` (stereo not drawn): the inhibition was 91.3% (active). As to `CSc1nsc(NC(=O)Nc2ccccc2)n1`, the inhibition was 39.8% (active).

`O=C(NNc1cc(Cl)cc(Cl)c1)c1c(F)cccc1Cl`: the inhibition is 66.4% (active).

For the compound `Cc1ccc(CNC(=O)CSc2nnc3c(n2)[nH]c2ccc(F)cc23)cc1`, the inhibition was 78% (active). In the case of `CCCCN1C[C@H](c2ccc(Br)cc2)[C@@H](CC(=O)Nc2ccc(Br)cc2)C1=O` it was 62.2% (active). As to `CC(C)OCCCNc1ncnc2c1[nH]c1ccc(F)cc12`, the inhibition was 95.6% (active). Consider `Oc1[nH]c2ccc(Br)cc2c1N=Nc1nn[nH]n1`, for which the inhibition was 14.6% (active). Then `CC(C)(C)c1ccc(/C=C2\SC(=O)N=C2N)cc1`, with 50.9% (active); and `CCN(CC)C(=O)C(=O)c1cn(CC(=O)NCc2ccc3c(c2)OCO3)c2ccccc12`, with 79.4% (active). Regarding `Clc1ccccc1SCc1nc2ccccc2[nH]1`, the inhibition is 10.1% (active). As for `CN(C(=O)CSc1nnc(-c2c[nH]c3ccccc23)o1)C1CCS(=O)(=O)C1` (stereo not drawn), the inhibition is 21.9% (active). Then `O=S(=O)(c1ccc(Br)cc1)N1CCC(c2nc3ccccc3[nH]2)CC1`, with 20.5% (active); and `O=C(O)CCn1c(O)c(C=C2N=c3ccccc3=N2)sc1=S`, with 42.3% (active). Then `COc1ccc(NC(=O)C(NC(C)=O)C(=O)NCc2ccccc2Cl)cc1` (stereo not drawn), with 17.9% (active); and `COc1ccc(-c2[nH]ncc2/C=N/NC(=O)c2cc(Br)ccc2O)c(OC)c1`, with 12.1% (active). In the case of `COc1ccc(CCn2ccc(O)c(Cc3ccc(Cl)cc3Cl)c2=O)cc1OC` it was 11.8% (active); in that of `CCO[C@@H]1OC(C(=O)NCc2nc3ccccc3[nH]2)=C[C@H](C2CCCCC2)[C@H]1CCCO`, 48.9% (active); in that of `Cn1c(CCCOc2ccc(Cl)cc2Cl)n[nH]c1=S`, 12.2% (active).

In the case of `S=c1[nH]nc(CSCc2ccc(Cl)cc2Cl)n1-c1ccccc1`, the inhibition was 13.2% (active).

Take `O=C(Nc1ccc(Cl)cc1)N1CCc2[nH]c3ccccc3c2C1`: the inhibition is 20.4% (active). In the case of `COc1ccccc1-n1c(SCC(=O)Nc2ccc(Cl)cc2)nc(O)c(Cc2ccccc2)c1=O` it was 77.2% (active); in that of `O=C(NCc1cccc(CNC(=O)Nc2cccc(O)c2)c1)Nc1cccc(O)c1`, 17.5% (active); in that of `Cc1ccc(S(=O)(=O)c2c[nH]c3ccc(Cl)cc3c2=O)cc1`, 85.2% (active). Take `CCCCCCCC[n+]1cccc(C(=O)N2c3c(nc(N)[nH]c3=O)NC(C)C2C)c1` (stereo not drawn): the inhibition is 29.2% (active). Then `OCCNc1nc2ccccc2n1-c1ncnc2sc3c(c12)CCC3`, with 29.7% (active).

For `CC(=O)c1ccc(NC(=O)c2ccc(-n3cncn3)c([N+](=O)[O-])c2)cc1`, the inhibition was 72% (active).

With `COc1ccc(OCC(O)CNC(=O)Nc2ccc(Cl)cc2)cc1` (stereo not drawn), the inhibition was 78% (active). Then `O=C(Nc1cccc([N+](=O)[O-])c1)N1CCc2ccccc2C1`, with 25.6% (active); and `c1ccc2cc3c(NCCN4CCOCC4)ccnc3cc2c1`, with 50.4% (active); and `Fc1ccc(NC(=S)N2CCc3[nH]c4ccccc4c3C2)cc1`, with 35.4% (active). Turning to `Cc1cc(C)cc(NC(=O)N(C)Cc2ccccc2)c1`, the inhibition was 3.08%. On to `CCCCCn1nnnc1-c1nc2cc3ccccc3cc2[nH]c1=O`, for which the inhibition was 42.4% (active). Then `O=C(CC(=O)Nc1ccc(Cl)c(Cl)c1)N/N=C/c1ccc(O)cc1`, with 17.2% (active); and `O=C(CSCC(=O)Nc1cccc([N+](=O)[O-])c1)Nc1ccccc1`, with 17% (active). As for `Cc1ccccc1OCC(=O)NNC(=O)c1ccc(-n2cncn2)c([N+](=O)[O-])c1`, the inhibition was 24.7% (active).
